The values below come from PubChem BioAssay (NCI).

About 83,000 compounds went through this panel and 20% of them were active in at least one assay; those are over-represented in the sample as a whole.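 96-well plates, one dose, 48 hours. Percent growth reported; active if below 10.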 A number with no mark means an inactive call. The source made the active and inactive calls.

The subject of the assay is MCF7 breast. The assay is described as follows: NCI-60 one-dose screen, 48 h (100 = growth as untreated, 0 = no growth, -100 = all killed). To be noted: 10 µM unless noted.
Turning to `CCN1C(=O)N(CC)C2SC(N/N=C/c3cccs3)=NC21` (stereo not given), the growth is 17.3%.

In the case of `O=C1NC(=O)/C(=C/c2ccc(OCc3cc4ccccc4nc3Cl)cc2)S1`, the growth is 91.6%. For the compound `O=C(NNc1nc2cc(F)c(F)cc2n2cccc12)c1ccncn1`, the growth was 6% (active). Take `C#C[C@]1(O)CC[C@H]2[C@@H]3CC=C4c5sc(Nc6nc(C)cc(OC)n6)nc5CC[C@]4(C)[C@H]3CC[C@@]21C`: the growth is 8.47% (active). For `O=C(O)CNS(=O)(=O)c1ccc(Oc2ccc(S(=O)(=O)NCC(=O)O)cc2)cc1` the value was 93.2%; for `Cc1cc(NS(=O)(=O)c2ccc(-c3cnc(C4CC4)o3)cc2)ccc1I`, 25.4%.

On to `COc1ccc(C(=O)c2c(N)c(C#N)cn2-c2cccc(OC)c2)cc1`, for which the growth is 17.5%.

`COc1ccc(CCN2C(=O)CSC2=S)cc1OC`: the growth was 29.3%. For `Cc1ccc(/C=C/CC(=O)Nc2ccc(C(=O)Nc3ccc(F)cc3N)cc2)cn1` the value was 39.6%. For `C[C@H]1[C@H](C)CC[C@]2(COC(=O)c3cccnc3)CC[C@]3(C)C(=CC[C@@H]4[C@@]5(C)CCCNC(C)(C)[C@@H]5CC[C@]43C)[C@H]12` the value was 67.3%; for `Fc1ccccc1/C=C(/C1=NCCN1)n1cnc2ccccc21`, 86.2%. For `COc1ccc(CN2C(=O)/C(=C/c3nc(CO)cs3)SC2=S)cc1` the value was 12%. On to `O=C(Nc1cc(F)cc2cccnc12)c1cnc(N2CCOCC2)cn1`, for which the growth is 2.58% (active).

In the case of `CC1OC(O[C@@H]2[C@H](O)C(CO)OC(O[C@H]3COC(O[C@H]4CC[C@]5(C)[C@H]6CC[C@]78OC[C@@]9(CCC(C)(C)C[C@H]97)[C@H](O)C[C@@]8(C)[C@]6(C)CC[C@H]5C4(C)C)[C@@H](OC4OC(CO)[C@@H](O)[C@@H](O)[C@@H]4O)[C@@H]3O)[C@H]2OC2OC[C@@H](O)[C@@H](O)[C@@H]2O)[C@@H](O)[C@@H](O)[C@H]1O` (stereo not given in full), the growth is -55.9% (active).

On to `C#C[C@]1(O)CC[C@H]2[C@@H]3CC=C4c5sc(Nc6cccc(Cl)n6)nc5CC[C@]4(C)[C@H]3CC[C@@]21C`, for which the growth is -70.4% (active). Turning to `Cc1ccc(/C=C/CC(=O)Nc2ccc(C(=O)Nc3ccc(F)cc3N)nc2)cn1`, the growth is 18.4%. Regarding `O=C1[C@@H]2Cc3c([nH]c4ccccc34)[C@H](c3c(Cl)cccc3Cl)N2C(=O)CN1C1CCN(Cc2ccccc2)CC1`, the growth was 1.17% (active).

On to `C#CCOc1ccc(C(Nc2ccc(OC)cc2)c2nnnn2C2CCCCC2)cc1` (stereo not given), for which the growth was 91.7%. For the compound `COc1cc(C(=O)c2cc(C(C)=O)c3c4ccccc4ccn23)cc(OC)c1OC`, the growth was 34.2%. Turning to `Cc1[nH]nc2ccc(-c3nc4cnc(N5CCN(C)CC5)cn4c3Nc3ccc(F)cc3Br)cc12`, the growth was 15.5%.

`O=C(Nc1cccc(Cl)c1)Nc1nc2ccc(-c3cccc4ccccc34)cc2s1`: the growth was 58.3%. For `Cc1cc(C(=O)Nc2ccc(SC#N)cc2)c(C)o1` the value was 88.1%; for `O=C(NNc1nc2cc(F)c(F)cc2n2cccc12)c1ncccn1`, 16.9%; for `CN1CCN(c2ccc(NC(=O)Nc3ccc4c(ccn4-c4cccc(C(N)=O)n4)c3)cc2C(F)(F)F)CC1`, 10.7%. Turning to `O=C(Nc1ccc(Cl)cc1)Nc1nc2ccc([N+](=O)[O-])cc2s1`, the growth was -15.4% (active). With `NC(=O)c1c(NC(=O)c2cccc(OC(F)(F)F)c2)sc2c1CCC(=O)C2`, the growth was 27.4%.

Consider `O=C(/C=C1\C=CN(CCCCO)c2ccccc21)n1ccc2ccccc21`, for which the growth is 95.8%. For `O=C1c2c(c3c4cccnc4[nH]c3c3ccc4ccccc4c23)C(=O)N1CCN1CCNCC1`, the growth is 27.8%. `O=C(Nc1ccccc1)Nc1nc2ccc([N+](=O)[O-])cc2s1`: the growth is 2.9% (active). On to `Cc1cc(Cl)cc(NS(=O)(=O)c2ccc(-c3cnc(C4CC4)o3)cc2)c1`, for which the growth is 24.9%.

As for `CCOC(=O)C1=C(C)Nc2nc3ccccc3n2C1c1cccc(Br)c1` (stereo not given), the growth is 38.3%. Consider `CCOC(=O)c1nn(-c2ccc(C)cc2)c(=O)c2c(N)c(C#N)c(-c3ccc(OC)cc3)cc12`, for which the growth is 95.5%. With `Cc1ccc(NC(=O)c2cccc(CN3CCN(C)CC3)c2)cc1Oc1ccc(-c2[nH]nc3ncnc(N)c23)cc1`, the growth was 41.4%.

Take `O=C1c2c(c3c4cc(Br)ccc4[nH]c3c3ccc4ccccc4c23)C(=O)N1CCN1CCCCC1`: the growth is -35.6% (active).

As to `CC(C)(C)OC(=O)N1CCN(S(=O)(=O)/N=C2\NC(=O)NC2=C(Cl)Cl)CC1`, the growth is 79.7%.
